Most compounds without a hit are left out; they make up all but 2.4% or so of the library.
Pf Dd2 growth: P. falciparum Dd2 growth inhibition; SYBR Green, 72 h; hits give low values; 94,000 compounds, 2.3% hits; activity change, % at 10 µM; in the data active = activity change below about -80%
C diff growth: inhibitors of Clostridium difficile growth. 86,000 compounds, 0.25% hits. Clostridium difficile clinical isolate growth, OD600, 24 h; hits give low values. growth activity, negative = inhibition, % at 16 µg/mL (by protocol);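 active = mean growth activity at or below -80% and every replicate also at or below -80%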;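 note: 0% = DMSO wells and -100% = levofloxacin 16 µg/mL wells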
The depositor's hits bear a star; / = no result given.

SMILES	Pf Dd2 growth	C diff growth
CCCN(C)C[C@H]1Oc2cc(C#Cc3cccnc3)ccc2S(=O)(=O)N([C@H](C)CO)C[C@@H]1C	-82*	-8
COc1ccc(C#Cc2ccc3c(c2)O[C@H](CN(C)C(=O)Nc2cccc(OC)c2)[C@@H](C)CN([C@H](C)CO)S3(=O)=O)cc1	-81*	/
C[C@H]1CN([C@@H](C)CO)C(=O)Cc2cc(NC(=O)Nc3ccc(F)cc3)ccc2O[C@@H]1CN(C)C(=O)Nc1ccccc1	-23	-1
COc1ccccc1NC(=O)N[C@@H]1C=C[C@@H](CC(=O)N[C@@H](C)c2ccccc2)O[C@H]1CO	12	/
C/C=C/c1ccc([C@@H]2[C@H]3CN(C(=O)Nc4ccccc4F)CC(=O)N3[C@H]2CO)cc1	0	-16
CCCN1[C@@H]2c3ccc(-c4cccc(C(=O)N(C)C)c4)c(=O)n3C[C@@H]2[C@@H](CO)[C@@H]1C(=O)OC	16	3
CO[C@@H]1CN(C)C(=O)c2cc(NC(=O)Nc3ccc(Cl)cc3)ccc2OC[C@@H](C)NC[C@@H]1C	-1	-2
C[C@@H]1CN([C@H](C)CO)C(=O)c2cccc(NC(=O)CCCCCC(=O)Nc3ccccc3N)c2O[C@@H]1CN(C)Cc1ccc(Cl)c(Cl)c1	-91*	-8
C[C@@H]1CCCCO[C@@H](CN(C)C(=O)Nc2ccc3c(c2)OCO3)[C@H](C)CN([C@@H](C)CO)C(=O)c2cc(NC(=O)C3CCCCC3)ccc2O1	-25	0
C[C@H](CO)N1C[C@H](C)[C@H](CN(C)C(=O)Nc2ccc3c(c2)OCO3)OCCCC[C@H](C)Oc2ccc(NC(=O)Nc3ccc(C(F)(F)F)cc3)cc2C1=O	-60	4
O=C(C[C@@H]1CC[C@@H]2[C@H](COC[C@@H](O)CN2C(=O)c2ccccc2F)O1)NCc1ccc(-c2ccccc2)cc1	-86*	3
C[C@@H]1CN([C@H](C)CO)C(=O)c2cc(NS(=O)(=O)c3ccc(F)cc3)ccc2O[C@@H]1CN(C)Cc1ccc(C(=O)Nc2ccccc2N)cc1	-44	5
COc1ccc2c3c(n(C)c2c1)[C@H](CO)N(Cc1ccccc1)CC31CCN(C(=O)C2CC2)CC1	-83*	1
N#C[C@H]1[C@@H](c2ccc(C#Cc3ccccc3F)cc2)[C@H](CO)N1C(=O)c1cccnc1	-49	-26
CC(C)NC(=O)Nc1ccc2c(c1)C(=O)N([C@H](C)CO)C[C@@H](C)[C@@H](CN(C)S(=O)(=O)c1ccc(Cl)cc1)OCCCC[C@@H](C)O2	-65	7
O=C(C1CC1)N1CC(=O)N2[C@@H](CO)[C@H](c3ccc(C#CCc4ccccc4)cc3)[C@@H]2C1	-53	-23
CO[C@H]1CN(C)C(=O)c2ccc(NC(=O)Nc3cc(Cl)cc(Cl)c3)cc2OC[C@@H](C)NC[C@H]1C	-24	-53
C[C@H]1CN([C@@H](C)CO)S(=O)(=O)c2ccc(-c3cccnc3)cc2O[C@@H]1CN(C)Cc1ccncc1	-2	-2
C[C@H]1CN([C@@H](C)CO)C(=O)c2c(c3ccccc3n2C)-c2ccccc2CO[C@@H]1CN(C)S(=O)(=O)c1ccc(F)cc1	-91*	/
COc1ccccc1C#Cc1ccc([C@H]2[C@H]3CN(CCC(F)(F)F)CCCCN3[C@H]2CO)cc1	-36	15
C[C@@H]1CCCCO[C@H](CN(C)S(=O)(=O)c2ccc(F)cc2)[C@@H](C)CN([C@H](C)CO)C(=O)c2cc(NC(=O)c3ccncc3)ccc2O1	-10	-2
CNC[C@@H]1Oc2ncc(C#Cc3cccc(OC)c3)cc2C(=O)N([C@H](C)CO)C[C@@H]1C	-21	3
C[C@@H]1CN([C@H](C)CO)C(=O)Cc2cc(NC(=O)Cc3cn(C)c4ccccc34)ccc2O[C@H]1CN(C)Cc1ccccc1	-11	-16
COc1ccc(CN(C)C[C@@H]2OCCCC[C@H](C)Oc3ccc(NC(=O)Nc4ccc(C(F)(F)F)cc4)cc3C(=O)N([C@@H](C)CO)C[C@@H]2C)cc1	-87*	-15
O=C(C1CCCC1)N1CC(=O)N2[C@H](CO)[C@H](c3ccc(C#Cc4cccc(F)c4)cc3)[C@@H]2C1	-47	58
COc1ccc(S(=O)(=O)N(C)C[C@H]2Oc3c(NC(=O)NC(C)C)cccc3C(=O)N([C@@H](C)CO)C[C@H]2C)cc1	-22	-3
COc1ccc2c3c([nH]c2c1)[C@@H](CO)N(C(=O)Nc1ccc(F)cc1)CC31CN(Cc2ccccc2OC)C1	-92*	-11
C[C@@H]1CN([C@H](C)CO)C(=O)c2cccc(NC(=O)CCCCCC(=O)Nc3ccccc3N)c2O[C@@H]1CN(C)S(=O)(=O)c1ccc(Cl)cc1	-88*	-7
CNC(=O)C[C@@H]1CC[C@@H]2[C@H](COc3ccc(NC(=O)NCc4ccccc4)cc3C(=O)N2C)O1	7	0

Compound activity as filed in PubChem.
